# Test results reported in PubChem BioAssay AID743318 (Broad Institute, 2014).
# Entries with a potency or affinity are not part of this list. Unmarked numbers belong to inactive results. The source made the active and inactive calls.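 How the source made its calls: active means cytotoxic signal drop whose half-maximal concentration is at most twice the top valid dose; inconclusive means flat drop between 30% and 70%, or poor fit; inactive means the rest.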
# Experiment: A549 cell cytotoxicity, dose response, cytotoxicity control, plate reader, dry powder, set 7 (AID 743318)
# Conditions: A549 viability, CellTiter-Glo ATP luminescence, 72 h; series mostly up to 26 µM; activity change, negative = cytotoxic: at the top concentration
Compound,outcome,"activity change, negative = cytotoxic [%]"
Cc1ccc(C(C)C)c(OCCn2c(=S)[nH]c3ccccc32)c1,inactive,
Cc1ccc(C(C)C)c(OCCn2c(=S)[nH]c3cccc(C)c32)c1,,-17.9
Cc1ccc(C(C)C)c(OCCn2c(=S)[nH]c3ccc(F)cc32)c1,,-2.56
Cc1ccc(C(C)C)c(OCCn2c(=S)[nH]c3c(F)cccc32)c1,,10.1
COc1cccc(OCCn2c(=S)[nH]c3ccccc32)c1,,9.38
Cc1ccc(OCCn2c(C)nc3ccccc32)cc1,,26.1
S=c1[nH]c2ccccc2n1CCOc1ccc(Cl)cc1,,-23.8
S=c1[nH]c2ccccc2n1CCOc1ccccc1,,-16.9
Cc1ccc(OCCn2c(SCCO)nc3ccccc32)c(C(C)C)c1,,-1.13
Cc1cccc(OCCn2c(=S)[nH]c3ccccc32)c1,,10.7
Cc1ccc(C(C)C)c(OCCn2c(=S)[nH]c3c(Cl)cccc32)c1,,-13.5
CC(C)(C)c1ccccc1OCCn1c(=S)[nH]c2ccccc21,,-20.2
COc1ccc(OCCn2c(=S)[nH]c3ccccc32)cc1,,-10.1
Cc1ccc(C(C)C)c(OCCn2c(=S)[nH]c3cccc(Cl)c32)c1,,-5.23
COCc1nc2ccccc2n1CCOc1ccc(C(C)(C)C)cc1,,16.1
CSc1nc2ccccc2n1CCOc1cc(C)ccc1C(C)C,,20.2
Cc1ccc(OCCn2cnc3ccccc32)c(C(C)C)c1,,11.1
Cc1ccc(OCCn2cnc3ccccc32)cc1,,31.7
Fc1cccc2c1[nH]c(=S)n2CCOc1ccccc1,inactive,
Fc1ccc(OCCn2c(=S)[nH]c3ccccc32)cc1,,-9.83
Cc1ccc(OCCn2c(=S)[nH]c3ccccc32)cc1,,9.56
c1ccc(OCCn2cnc3ccccc32)cc1,,-11.2
Cc1cccc(OCCn2c(=S)[nH]c3cc(F)ccc32)c1,inactive,
Cc1ccc(C)c(OCCn2c(=S)[nH]c3ccccc32)c1,,-10.8
Cc1ccc(C(C)C)c(OCCn2c(CO)nc3ccccc32)c1,,22.9
